Measurements taken from PubChem BioAssay AID1035470 (Broad Institute, 2014).
Out of some 1,800 compounds screened, fewer than 10 were called active. Another 16% or so got no clear call; they are omitted.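 The calls were made as follows: active = compound lowering the normal-ribosome reporter at least twice as much as the humanized-ribosome reporter, growth loss under a set limit; inconclusive = no clear call, values can overlap the other calls; inactive = the rest.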 The list is a sample of the results. Entries with a potency or affinity are not part of this list.

Test: growth inhibition of wild-type GFP E. coli versus G2058-humanized strain, dose response, G2058 mutant RFP vs wild-type GFP, cherry-pick, two tests (AID 1035470)
Settings: E. coli WT-GFP vs G2058-humanized RFP, fluorescence, 24 h; series mostly up to 50 µM

outcome, inactive:
COC(=O)CNC(=O)COC(=O)c1ccc(Cl)nc1
CC(OC(=O)CCc1nc2ccccc2c(=O)[nH]1)C(=O)c1ccc(Br)cc1 (stereo not drawn)
C(=C/c1nccc2c1[nH]c1ccccc12)/c1ccc2c(c1)OCO2
O=C(Nc1cc(S(=O)(=O)N2CCOCC2)ccc1N1CCOCC1)c1ccc([N+](=O)[O-])s1
Cc1cc(Br)cn2c(Cc3cccc(Cl)c3)c(-c3ccco3)nc12
Cc1nc2ccccn2c1C(=O)Nc1ccc(Cl)cc1
COC(=O)c1ccc(CSc2nc3ccccc3s2)o1
C[C@@H]1CCCCO[C@@H](CN(C)C(=O)CCCN(C)C)[C@H](C)CN([C@@H](C)CO)C(=O)c2cc(NC(=O)Nc3cccc4ccccc34)ccc2O1
Cc1nc(Nc2ccccc2)sc1C(=O)Nc1ccccc1
Cn1c(=O)c2c(ncn2CC(O)CNc2ccc(F)cc2)n(C)c1=O (stereo not drawn)
CC1Cc2cc(S(=O)(=O)N3CCN(c4cccc(Cl)c4)CC3)ccc2N1C(=O)C1CC1 (stereo not drawn)
Nc1ccccc1C#CC(=O)c1ccccc1
Cn1cc(CN2CCCC(C(=O)c3cccs3)C2)c(-c2cccc(Cl)c2)n1 (stereo not drawn)
CC(=O)N1c2c(cc(Br)cc2S(=O)(=O)N2CCCCC2)CC1C (stereo not drawn)
CC(OC(=O)COc1ccccc1)C(=O)NC1CCCC1 (stereo not drawn)
O=C(CCNC(=O)c1ccco1)Nc1cccc(Br)c1
CC1(C)CC2CC(C)(CN2c2ncnc3ccccc23)C1 (stereo not drawn)
CS(=O)(=O)N(CC(=O)N1CCc2ccccc2C1)c1cccc(Br)c1
O=S(=O)(NCc1cc(-c2ccccc2)no1)c1ccccc1Cl
CC(=O)c1ccc(-c2cccc([C@H]3[C@@H]4C=CC[C@@H](C)[C@@H]4C(=O)N3Cc3ccccc3)c2)cc1
O=C(NC1CCCCC1)C(c1cccc2ccccc12)n1c(=O)c(-c2ccco2)nc2ccccc21 (stereo not drawn)
CC(C)(C)CC(=O)NCCc1csc(-c2ccccc2)n1
Cc1cccc(NC(=O)CN(C)S(=O)(=O)c2cccs2)c1
Cc1ccc2oc(C(=O)N(C)Cc3ccc(C)o3)c(C)c2c1
O=C(NCc1cccnc1)C1CCN(S(=O)(=O)c2cc([N+](=O)[O-])ccc2Cl)CC1
COc1ccc(CNC(=O)c2sc3nc4c(c(C(F)(F)F)c3c2N)CCC4)cc1OC
CSc1ccccc1OCc1cc(C(=O)N(C)Cc2nonc2C)no1
O=C1Nc2ccc(F)cc2C12Nc1ccccc1-c1nnc(SCc3ccccc3)nc1O2 (stereo not drawn)
COc1cccc(NC2=Nc3cccc4cccc2c34)c1
COCc1nnc(NC(=O)c2ccc(S(=O)(=O)N3CCCC3)cc2)o1
O=C(COc1cccc2c1CCN(Cc1ccc(Br)cc1)C2=O)N1CCOCC1
Cc1cccc(OCc2nc(C#N)c(N3CCCC3)o2)c1
Cc1onc(-c2c(Cl)cccc2Cl)c1C(=O)Nc1ccc(Cl)cn1
NS(=O)(=O)c1ccc(NC(=O)CCC(=O)O)cc1
Cc1ccc(NC(=O)C[n+]2cc(-c3ccccc3)n3c2CCC3)cc1
Cc1ccc(S(=O)(=O)Nc2ccc3c(c2)C(=O)N([C@@H](C)CO)C[C@@H](C)[C@H](CN(C)C(=O)c2ccccc2)OCCCC[C@@H](C)O3)cc1
COc1ccc(NC(=O)Nc2cccc3c2O[C@@H](CN(C)S(=O)(=O)c2ccc(Cl)cc2)[C@H](C)CN([C@@H](C)CO)C3=O)cc1
O=C1c2ccccc2C(=O)N1CCc1c[nH]c2ccccc12
CC(=O)Cc1cc(O)c2ccccc2c1OC(=O)c1ccc(Br)cc1
COc1ccc(CC(=O)NC(C)c2ccc3ccccc3c2)cc1 (stereo not drawn)
Fc1ccc(Br)cc1SCCc1ccncc1
C[C@@H]1CCCCO[C@@H](CN(C)C)[C@H](C)CN([C@@H](C)CO)C(=O)c2cc(NC(=O)Nc3cccc4ccccc34)ccc2O1
Cc1onc(-c2ccccc2)c1C(=O)Oc1ccccc1
COC(=O)c1ccc2nc(-c3ccc(OC)c(OC)c3)c(Cc3ccc(C)cc3)n2c1
COc1ccc(C(=O)NCCC2=CCCCC2)cc1[N+](=O)[O-]
C[C@H]1CN([C@@H](C)CO)C(=O)CCCn2nncc2CO[C@@H]1CN(C)Cc1ccccc1C(F)(F)F
COc1ccc(N2C(=O)C3C(c4ccc(C(=O)O)cc4)NC(Cc4ccccc4)(C(=O)O)C3C2=O)c([N+](=O)[O-])c1 (stereo not drawn)
Cc1ccc2nc(-c3ccc(Cl)cc3)c(Cc3ccccc3C(F)(F)F)n2c1
COc1ccc2cc(CO)c3cc(OC)c(OC)cc3c2c1
CC(C)(C)NC(=O)C(c1ccncc1)N(Cc1ccc(F)cc1)C(=O)c1ccc(-c2ccccc2)[nH]1 (stereo not drawn)
Cc1noc(C)c1NC(=O)N(C)C[C@H]1OCCCC[C@@H](C)Oc2ccc(NC(=O)Nc3cccc4ccccc34)cc2C(=O)N([C@@H](C)CO)C[C@H]1C
Cn1c(CCN2CCOCC2)nc2cc(NC(=O)c3cccs3)ccc21
COc1ccccc1C(C(C(=O)c1ccccc1)N1CCOCC1)N1CCOCC1 (stereo not drawn)
Cc1cccc(-c2ccc([C@H]3[C@@H](CO)N4CCCCN(S(=O)(=O)c5ccccc5C)C[C@H]34)cc2)c1
CCc1cc(CN2CCOCC2)c(NC(=O)c2ccccc2)s1
COc1ccccc1CC(=O)NCCc1c[nH]c2ccccc12
Cn1c(=O)n(C)c2cc([N+](=O)[O-])c(N3CCN(C(=O)c4cccc(F)c4)CC3)cc21
O=C(CSCc1ccc(Br)cc1)NCc1ccccn1
Cc1ccc(CCN2C(=O)c3ccccc3C2C(=O)NCc2cccnc2)cc1 (stereo not drawn)
CS(=O)(=O)c1ccc(Cl)c(NC(=O)COC(=O)c2c(Cl)cccc2Cl)c1
COCC#Cc1ccc2c(c1)O[C@H](CN(C)C(=O)c1ccccc1)[C@@H](C)CN([C@H](C)CO)S2(=O)=O
Cc1noc(C)c1NC(=O)Nc1ccc2c(c1)C(=O)N([C@H](C)CO)C[C@H](C)[C@H](CN(C)C(=O)Nc1ccc3c(c1)OCO3)OCCCC[C@H](C)O2
CC1(C)CC(=O)c2cnc(N3CCc4ccccc43)nc2C1
S=c1nc(-c2cc(Cl)cc(Cl)c2)[nH][nH]1
O=[N+]([O-])c1ccc(NCCNCCOc2nonc2-c2ccccc2)c([N+](=O)[O-])c1
Cc1nn2c(NCc3ccccn3)cc(C(C)C)nc2c1-c1ccccc1
O=S(=O)(NOCc1ccc(Cl)cc1)c1ccc(Cl)cc1
O=C(Nc1ccc2c(c1)OCCO2)C1C(c2ccccc2)=Nc2ccccc2N1C(=O)c1cccnc1 (stereo not drawn)
O=C(COc1ccccc1Cl)Nc1nc(-c2ccncc2)cs1
CCOc1ccccc1N1CC(C(=O)Nc2cccc(S(=O)(=O)N3CCCCC3)c2)CC1=O (stereo not drawn)
COc1ccc(-c2csc3ncn(-c4ccc(C)cc4)c(=O)c23)cc1OC
O=C(NCc1nnnn1-c1ccc(Cl)cc1)c1ccc([N+](=O)[O-])o1
O=[N+]([O-])c1cccc(COc2ccc(CN3CCOCC3)cc2)c1
C[C@@H]1CN([C@@H](C)CO)C(=O)c2cc(NC(=O)C3CC3)ccc2O[C@H]1CN(C)C(=O)Nc1ccc(C(F)(F)F)cc1
CCN(CC(=O)Nc1cccc(S(=O)(=O)N2CCCC2)c1)CC(=O)Nc1ccccc1OC
COC(=O)c1ccc2nc(-c3ccco3)c(Cc3ccc(C)cc3)n2c1
COc1ccc(CC(=O)Nc2cc(S(=O)(=O)Nc3ccc(OC)cc3)ccc2OC)cc1
CC(C)CNc1nc(S(=O)(=O)c2ccccc2)c(Cl)s1
O=C(CN1CCCCC1)n1c2ccccc2c2ccccc21
O=C1c2ccccc2C(c2nnnn2Cc2ccccc2)N1Cc1cccc(F)c1 (stereo not drawn)
Cc1nn(CC(=O)c2ccc(Br)s2)c(C)c1[N+](=O)[O-]
Brc1ccc(-n2cnc(-c3ccccc3)c2)cc1
NC(=O)c1cccnc1Oc1ccc(Cl)cc1Cl
CCc1ccc(NC(=O)CCc2c(C)nn(-c3ccc(N4CCCCC4)nn3)c2C)cc1
COc1ccc2c(c1)-c1nc(N)sc1CC2
CC(C)(C)N(Cc1ccccc1)C(=O)COC(=O)Cn1cnc2ccccc2c1=O
COc1ccc(OC)c(NC(=O)CN(C)CC(=O)Nc2ccccc2Br)c1
O=C(c1ccccc1)C1CN(Cc2ccccc2)CCC1(O)c1ccccc1 (stereo not drawn)
CCC1(CC)NC(=O)N(CC(=O)N2N=C(c3ccc(Cl)cc3)CC2c2ccco2)C1=O (stereo not drawn)
CCOc1ccccc1C(=O)NCC(=O)OCCOc1cccc(Cl)c1
O=C(Nc1cc(F)ccc1F)N1CCCCN2[C@@H](CO)[C@H](c3ccc(-c4ccncc4)cc3)[C@@H]2C1
O=S1(=O)N[C@H](Cc2ccccc2)COc2cc(N3CCSCC3)ccc21
COc1cccc(NC(=O)c2ccc(NCCCN3CCC(C)CC3)c([N+](=O)[O-])c2)c1
Cc1noc(C)c1S(=O)(=O)N(Cc1ccccc1)C(C)C
Cc1ccc(-c2c(=O)n(O)c3ccccc3[n+]2[O-])cc1
Cc1nn2c(C)c(C(=O)Nc3ccccc3)cnc2c1-c1ccccc1
CC(C)(C)S(=O)(=O)Cc1nc(-c2ccc(Cl)c(Cl)c2)cs1
CCCCc1cc2c(cc1NC(=O)CN1CCCCC1)OCCO2
